Potency, Z-AUC and outcome data for 38 compounds are collected here from PubChem BioAssay (NCATS).

The structures appear in SMILES notation. Results filed as inconclusive are left out. Entries that show only a call come without a potency. Active and inactive are the calls of the source. Unless noted, the call rests on the fitted dose curve; in most records, active means well fitted inhibition curve with a large enough effect; inconclusive means small, poorly fitted or top-dose-only effect; inactive means flat fitted curve, though single readings scatter.

Sequence of Phospholipid hydroperoxide glutathione peroxidase GPX4 (Homo sapiens) (P36969 whole entry, looked up): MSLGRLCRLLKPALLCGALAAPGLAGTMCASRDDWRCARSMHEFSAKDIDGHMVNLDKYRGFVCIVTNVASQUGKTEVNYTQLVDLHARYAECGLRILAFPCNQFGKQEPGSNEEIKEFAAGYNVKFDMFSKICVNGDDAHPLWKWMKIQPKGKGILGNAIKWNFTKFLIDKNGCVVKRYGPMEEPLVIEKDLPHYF

The first assay addresses Phospholipid hydroperoxide glutathione peroxidase GPX4 (Homo sapiens) (UniProt P36969). Nature of the assay: Primary qHTS Assay for Inhibitors of Recombinant Selenoprotein Glutathione Peroxidase 4 (GPX4) (AID 1845192). Further: nearly all actives have a fitted effect of over 65% in size. Particulars: recombinant GPX4, GR-coupled NADPH fluorescence, 15 min; series mostly up to 50 µM. An outline of the steps: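 NADPH consumption, followed by fluorescence at 340/450 nm between 0 and 15 min, reports GPX4 activity via coupled glutathione reductase (100 nM). Enzyme 200 nM was pre-exposed to compound 30 min; 0.5 mM cumene hydroperoxide and 1 mM GSH served as substrates.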
In general terms: In qHTS, concentration-response curves come from the screen itself.
Take `CCCCCCCCCCCCCCCCCCOC[C@H](COP(=O)([O-])OCC[N+](C)(C)C)OC`: the Potency entry is “inactive”. Same read-out and setting: the entry for `C=C1C[C@@]23CC[C@H]4[C@@](C)(CCC[C@@]4(C)C(=O)OC4OC(CO)C(O)C(O)C4O)[C@@H]2CC[C@]1(OC1OC(CO)C(O)C(O)C1OC1OC(CO)C(O)C(O)C1O)C3` (stereo partly specified) is “inactive”; for `CN1CCCC1CCOC(C)(c1ccccc1)c1ccc(Cl)cc1` (stereo unspecified) it is “inactive”. Same read-out and setting: the entry for `c1ccc(C2CN3CCSC3=N2)cc1` (stereo unspecified) is “inactive”; for `NCCCCN=C(N)N` it is “inactive”; for `CC#CCOC(=O)c1c(C)nc2sc3c(c2c1N)CCC(O)C3` (stereo unspecified) it is “inactive”. With `CN[C@H](CC(=O)O)C(=O)O`, the Potency result was “inactive”. With `Nc1ccc(N2C(=O)c3ccccc3C2=O)c(Cl)c1`, the Potency result is “inactive”. Same read-out and setting: the entry for `CC1=C(/C=C/C(C)=C/C=C/C(C)=C\C(=O)O)C(C)(C)CCC1` is “inactive”; for `CCCCCCCCCCCCCCC[C@H](O)[C@H](N)CO` it is “inactive”; for `O=C(O)c1cc(=O)cc(C(=O)O)[nH]1` it is “inactive”. The same measure, in the same setting: in the case of `N[C@@H](CS(=O)O)C(=O)O` it was “inactive”; in that of `NCC(O)(CS(=O)(=O)O)c1ccc(Cl)cc1` (stereo unspecified), “inactive”; in that of `CCCc1c(OCCCOc2ccc(OCC(=O)O)cc2)ccc(C(C)=O)c1O`, “inactive”. Turning to `CN1C2CCC1CC(OC(c1ccccc1)c1ccccc1)C2` (stereo unspecified), the Potency entry is “inactive”.

For `CC1CNCCN1S(=O)(=O)c1cccc2cnccc12` (stereo unspecified), the Potency result is “inactive”. Same read-out and setting: the entry for `O=c1ccn([C@@H]2O[C@H](COP(=O)(O)OP(=O)(O)O)[C@@H](O)[C@H]2O)c(=O)[nH]1` is “inactive”; for `Oc1cc(O)c2c(c1)O[C@H](c1ccc(O)c(O)c1)[C@@H](O)C2` it is “inactive”. `COc1cc(CC(=O)O)ccc1O`: the Potency entry is “inactive”.

For the compound `O=C(O)/C=C/c1ccc(O)c(O)c1`, the Potency entry is “inactive”. In the case of `O=c1cc(-c2ccccc2F)[nH]c2cc3c(cc12)OCO3`, the Potency entry was “inactive”. For `CN(C)S(=O)(=O)c1ccc2c(c1)/C(=C/c1cc3c([nH]1)CCCC3)C(=O)N2`, the Potency entry was “inactive”.

With `O=C1Cc2c([nH]c3ccc(Br)cc23)-c2ccccc2N1`, the Potency result was “inactive”. As to `CC(=O)NCCc1c[nH]c2ccc(O)cc12`, the Potency result is “inactive”.

Consider `CCN(c1nc(N)c(C(=O)N=C(N)N)nc1Cl)C(C)C`, for which the Potency result was “inactive”. On the same count and under the same terms, the entry for `CC[C@@H]1Cc2cc(O)ccc2C2=C1c1ccc(O)cc1C[C@H]2CC` is “inactive”; for `CC(C)(C)NCC(O)COc1cccc2[nH]c(=O)[nH]c12` (stereo unspecified) it is “inactive”. In the case of `N=C(N)SCCc1cnc[nH]1`, the Potency entry was “inactive”. Regarding `C=CCN1CCc2cc(O)c(O)cc2C(c2ccccc2)C1` (stereo unspecified), the Potency entry was “inactive”. Still for that read-out and setting: the entry for `CC(C)NC[C@H](O)COc1ccc(CC(N)=O)cc1` is “inactive”; for `CCCCCCCC/C=C\CCCCCCCC(=O)NCCc1ccc(O)c(O)c1` it is “inactive”; for `NC1(C(=O)O)CCc2cc(C(=O)O)ccc21` (stereo unspecified) it is “inactive”.

As to `O=c1oc(Cl)c(Cl)c2ccccc12`, the Potency entry is “inactive”.

Regarding `O=C1Nc2ccc(I)cc2/C1=C/c1cc(Br)c(O)c(Br)c1`, the Potency entry is “inactive”. The same measure, in the same setting: the entry for `N#C/C(=C\c1ccc(O)c(O)c1)C(=O)NCCCNC(=O)/C(C#N)=C/c1ccc(O)c(O)c1` is “inactive”; for `CC(N)(C(=O)O)c1ccc(C(=O)O)cc1` (stereo unspecified) it is “inactive”.

Tested on in another assay: not listed separately
The assay is described as follows: qHTS drug screen for cell cycle checkpoint inhibitors in PARPi-resistant BRCA-mutant ovarian cancer cell lines. (AID 1963452; calls by dose curve). The settings on record: PEO1/OlaR viability, CellTiter-Glo luminescence, 96 h; stronger effect = lower value. An outline of the steps:
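PEO1, PEO4 and PEO1/OlaR ovarian cancer cells, 600 per well, exposed 96 h at 37C to a dilution series. Viability read by CellTiter-Glo luminescence, normalized to DMSO and empty wells; activity summarized as Z-AUC.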
As for `CC1=C(/C=C/C(C)=C/C=C/C(C)=C\C(=O)O)C(C)(C)CCC1`, the Z-AUC is -0.242 (inactive). On to `CCCc1c(OCCCOc2ccc(OCC(=O)O)cc2)ccc(C(C)=O)c1O`, for which the Z-AUC is 1.58 (inactive). On the same count and under the same terms, the figure for `CN(C)S(=O)(=O)c1ccc2c(c1)/C(=C/c1cc3c([nH]1)CCCC3)C(=O)N2` is 1.05 (inactive); for `COc1cc(/C=C(\C#N)C(=O)Nc2nnc(C(F)(F)F)s2)ccc1OCc1ccc(C(F)(F)F)cc1C(F)(F)F` it is 0.582 (inactive). Still for that read-out and setting: in the case of `O=C1Nc2ccc(I)cc2/C1=C/c1cc(Br)c(O)c(Br)c1` it was 1.3 (inactive).

Still in this assay, the particulars now being: PEO1/OlaR viability, CellTiter-Glo luminescence, 96 h; measured here: PEO1 parental Z-AUC; stronger effect = lower value.
For `CC1=C(/C=C/C(C)=C/C=C/C(C)=C\C(=O)O)C(C)(C)CCC1`, the Z-AUC came to 0.115. The same measure, in the same setting: in the case of `CCCc1c(OCCCOc2ccc(OCC(=O)O)cc2)ccc(C(C)=O)c1O` it was 1.27; in that of `CN(C)S(=O)(=O)c1ccc2c(c1)/C(=C/c1cc3c([nH]1)CCCC3)C(=O)N2`, 0.668. Same read-out and setting: in the case of `COc1cc(/C=C(\C#N)C(=O)Nc2nnc(C(F)(F)F)s2)ccc1OCc1ccc(C(F)(F)F)cc1C(F)(F)F` it was 0.483; in that of `O=C1Nc2ccc(I)cc2/C1=C/c1cc(Br)c(O)c(Br)c1`, 0.638.

Still in this assay, the particulars now being: PEO1/OlaR viability, CellTiter-Glo luminescence, 96 h; measured here: PEO4 Z-AUC; stronger effect = lower value.
Turning to `CC1=C(/C=C/C(C)=C/C=C/C(C)=C\C(=O)O)C(C)(C)CCC1`, the Z-AUC came to 0.0344. On the same count and under the same terms, the figure for `CCCc1c(OCCCOc2ccc(OCC(=O)O)cc2)ccc(C(C)=O)c1O` is 1.18; for `CN(C)S(=O)(=O)c1ccc2c(c1)/C(=C/c1cc3c([nH]1)CCCC3)C(=O)N2` it is 0.277; for `COc1cc(/C=C(\C#N)C(=O)Nc2nnc(C(F)(F)F)s2)ccc1OCc1ccc(C(F)(F)F)cc1C(F)(F)F` it is 0.578.

In the case of `O=C1Nc2ccc(I)cc2/C1=C/c1cc(Br)c(O)c(Br)c1`, the Z-AUC is 0.686.

Tested on in the next assay: not listed separately
Nature of the assay: qHTS profiling for inhibitors of Plasmodium falciparum proliferation (AID 504749). Further: nearly all actives have a fitted effect of over 60% in size. Particulars: P. falciparum in erythrocytes, SYBR Green DNA, 72 h; series mostly up to 28.7 µM. The essentials:
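Three-day growth assay of blood-stage parasites in erythrocytes (0.3% parasitemia, 2.5% hematocrit) at 37 C, 5% CO2, quantified by SYBR Green DNA staining after overnight detergent lysis.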
On to `CCCCCCCCCCCCCCCCCCOC[C@H](COP(=O)([O-])OCC[N+](C)(C)C)OC`, for which the outcome was inactive.

In the case of `CCCCCCCCCCCCCCC[C@H](O)[C@H](N)CO`, the compound was classed as inactive. Still for that read-out and setting: in the case of `CN1C2CCC1CC(OC(c1ccccc1)c1ccccc1)C2` (stereo unspecified) it was “inactive”; in that of `CC(O)C(O)[C@H]1CNc2nc(N)[nH]c(=O)c2N1` (stereo partly specified), “inactive”. On to `CC(C)NC[C@H](O)COc1ccc(CC(N)=O)cc1`, for which the compound was classed as inactive.
